Screening results from PubChem.
PolyA inhibitor: blocks polyadenylation in yeast reporter cells; actives 0.02% (n = 300,000); S. cerevisiae SKY197-pL101 polyadenylation reporter, beta-gal luminescence; efflux-impaired pdr1/pdr3 knockout yeast; score 100 = 6 SD above DMSO; AID 1875; activity score, % at 12 µM;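 active = lowest replicate activity score at least 50, where 100 means six control SD above control mean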;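 also: yeast exposed to compound for 9 h at 30 °C; higher score means more reporter readthrough which indicates perturbed polyadenylation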
hgDAF-12 ag: hgDAF-12 agonism, primary luciferase screen; AID 687014; HEK293 GAL4-hgDAF12 UAS-luciferase reporter, agonist luminescence; normalized to butyrate control; actives 1.8% (n = 370,000); activation, % at 6.8 µM;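 active = activation above a cutoff set at the mean of all screened compounds plus 3 SD, cut at about 10% in these data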;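 also: 0% = DMSO wells and 100% = sodium butyrate wells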
DAX1 inh-1: blocks DAX1 repression of SF-1 activated StAR promoter. inhibition, % at 6.8 µM. actives 1.1% (n = 370,000). HEK293T StAR-luciferase reporter, SF-1/DAX-1 repression relief. AID 652010;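 active = inhibition above the mean over all tested compounds plus 3 SD, cut at about 3.6% in these data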;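 also: 0% = DAX-1 cells with DMSO and 100% = cells lacking DAX-1 with DMSO; higher inhibition means more luminescence from relief of DAX-1 repression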
DAX1 inh-2: inhibitors of human orphan nuclear receptor DAX1 (NR0B1); P51843; HEK293 Gal4-DAX1 luciferase reporter, luminescence; inhibition, % at 6.75 µM; actives 0.99% (n = 340,000);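 active = inhibition above the mean over all tested compounds plus 3 SD, cut at about 4.2% in these data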;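 also: 0% = DAX1-transfected cells with DMSO and 100% = empty-vector control cells with DMSO; inhibition shows as a rise in luminescence from relieved DAX1 repression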
Target sequence (P51843 207-470 limits assumed): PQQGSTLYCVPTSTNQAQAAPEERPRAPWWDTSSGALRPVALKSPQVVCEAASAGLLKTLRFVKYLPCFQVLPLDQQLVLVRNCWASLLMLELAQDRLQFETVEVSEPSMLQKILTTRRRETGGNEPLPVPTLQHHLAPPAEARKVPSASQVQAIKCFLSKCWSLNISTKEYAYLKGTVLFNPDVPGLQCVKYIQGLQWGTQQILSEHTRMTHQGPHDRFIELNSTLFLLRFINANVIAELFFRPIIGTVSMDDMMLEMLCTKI
hcDAF12 agonist: activators of H. contortus DAF-12 nuclear receptor; HEK293 hcDAF-12 lit1-tk-luc reporter, luminescence; 0% DMSO, 100% Δ7-dafachronic acid; activation, % at 6.8 µM; actives 1.4% (n = 370,000); AID 652067;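 active = activation above the mean of all tested compounds plus 3 SD, cut at about 5.5% in these data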;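 also: 100% = response to 3 µM Δ7-dafachronic acid high control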
ssDAF-12 act: S. stercoralis DAF-12 activation, primary screen; HEK293 ssDAF-12/GRIP1 lit1-tk-luc reporter, luminescence; % of 3 µM dafachronic acid response; activation, % at 6.8 µM; actives 1% (n = 370,000); AID 652126;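 active = activation above the mean over all tested compounds plus 3 SD, cut at about 0.9% in these data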;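 also: 0% = DMSO-only wells and 100% = 3 µM delta7-dafachronic acid wells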
An asterisk follows results filed as active. Shown are actives, neighbours in structure and some others; about 4.1% of the full set was active somewhere.

How did NNC(=O)c1ccc(Oc2cc(Cl)cc(Cl)c2)o1 do in these assays?
PolyA inhibitor: 22; hgDAF-12 ag: -1; DAX1 inh-1: 0; DAX1 inh-2: 4.3*; hcDAF12 agonist: -1; ssDAF-12 act: 0

How did CCc1ccc(Nc2ncc3c(n2)CC(C)(C)CC3=O)cc1 do in these assays?
PolyA inhibitor: 3; hgDAF-12 ag: 7; DAX1 inh-1: 1; DAX1 inh-2: 7.1*; hcDAF12 agonist: 2; ssDAF-12 act: -1

How did CC(=O)NC(=S)Nc1sc2c(c1C(N)=O)CCC(C)C2 (stereo not drawn) do in these assays?
PolyA inhibitor: 14; hgDAF-12 ag: 10; DAX1 inh-1: 2; DAX1 inh-2: 5.0*; hcDAF12 agonist: 3; ssDAF-12 act: 1

Results for COc1cccc(-c2cnc3c(NC=O)cc(-c4ccc(OC)cc4OC)cn23)c1 ?
hgDAF-12 ag: -9; DAX1 inh-1: 0; hcDAF12 agonist: -2; ssDAF-12 act: -1

How did O=C(Nc1ccccc1Cl)O[C@@H]1CC[C@@]23CCCN2C(=O)CCC[C@H]3C1 do in these assays?
hgDAF-12 ag: -2; hcDAF12 agonist: -1; ssDAF-12 act: -2

How did CN(C)N1C(N)=C(C#N)C(c2cccc3ccccc23)C2=C1CC(c1ccccc1)CC2=O (stereo not drawn) do in these assays?
PolyA inhibitor: -2; hgDAF-12 ag: -1; DAX1 inh-1: 0; DAX1 inh-2: 5.6*; hcDAF12 agonist: 0; ssDAF-12 act: -2

How did O=C(Nc1ccccc1)OCCN1C(=O)CCC12CCC(c1ccc(Cl)cc1)CC2 (stereo not drawn) do in these assays?
hgDAF-12 ag: -1; DAX1 inh-1: -2; hcDAF12 agonist: -1; ssDAF-12 act: -1

Results for Cc1cc(-c2nc3ccccc3o2)c2ccccc2n1 ?
PolyA inhibitor: -20; hgDAF-12 ag: 1; DAX1 inh-1: -1; DAX1 inh-2: 1; hcDAF12 agonist: 2; ssDAF-12 act: 1.2*

Results for COc1ccccc1CNC(=O)COc1cc2c(c3oc(=O)cc(C)c13)CCC(C)(C)O2 ?
PolyA inhibitor: 12; hgDAF-12 ag: -3; DAX1 inh-1: 0; DAX1 inh-2: 4.4*; hcDAF12 agonist: 1; ssDAF-12 act: -2

What do the screens show for `Cc1cccc(-c2cccc3c4c([nH]c23)[C@@H]2C[C@H](N(C)C(=O)Nc3ccccc3)[C@H]([C@H](C)O)CN2CC4)c1`?
hgDAF-12 ag: -1; DAX1 inh-1: 0; hcDAF12 agonist: -1; ssDAF-12 act: -1

Results for O=C(NNC(=O)c1cc(-c2ccccc2)nc2ccccc12)Nc1cccc(Cl)c1 ?
PolyA inhibitor: 0; hgDAF-12 ag: -2; DAX1 inh-1: -1; DAX1 inh-2: 0; hcDAF12 agonist: -1; ssDAF-12 act: -1

Results for O=C(Nc1nnc(-c2ccccc2Cl)o1)c1ccco1 ?
PolyA inhibitor: 12; hgDAF-12 ag: 10; DAX1 inh-1: 0; DAX1 inh-2: 0; hcDAF12 agonist: 4; ssDAF-12 act: -1

Results for N/C(=N\OC(=O)c1ccc2c(c1)OCO2)c1cccc([N+](=O)[O-])c1 ?
PolyA inhibitor: -5; hgDAF-12 ag: 3; DAX1 inh-1: 0; DAX1 inh-2: 0; hcDAF12 agonist: 3; ssDAF-12 act: -1

How did C/C(=N\O)C(C)(C)Nc1cccc(F)c1 do in these assays?
PolyA inhibitor: 7; hgDAF-12 ag: 0; DAX1 inh-1: 1; DAX1 inh-2: 5.2*; hcDAF12 agonist: 0; ssDAF-12 act: -1

How did CC(C)C[C@H](NS(=O)(=O)c1ccc(F)cc1F)C(=O)N1CCC[C@H]1C(=O)NCc1ccccc1 do in these assays?
hgDAF-12 ag: 9; DAX1 inh-1: 1; hcDAF12 agonist: 3; ssDAF-12 act: -1

How did Cc1cccc2nc(=S)n(C(=O)c3ccco3)n12 do in these assays?
PolyA inhibitor: -3; hgDAF-12 ag: 13*; DAX1 inh-1: 3; DAX1 inh-2: 4.6*; hcDAF12 agonist: 3; ssDAF-12 act: 0

What do the screens show for `Cc1ccc(C2=N/C(=C/N3CCOCC3)C(=O)O2)cc1`?
PolyA inhibitor: 11; hgDAF-12 ag: 8; DAX1 inh-1: 2; DAX1 inh-2: -1; hcDAF12 agonist: 1; ssDAF-12 act: -1

What do the screens show for `Cc1ccc(NC(=O)C/C(N)=N/OC(=O)Nc2ccc(C)c(Cl)c2)cc1`?
hgDAF-12 ag: 8; DAX1 inh-1: 2; DAX1 inh-2: 0; hcDAF12 agonist: 1; ssDAF-12 act: -1

How did OC(c1ccccc1)(c1ccccc1)C1CCN(CCCNc2cccc(OC(F)(F)F)c2)CC1 do in these assays?
hgDAF-12 ag: 0; DAX1 inh-1: 0; hcDAF12 agonist: -2; ssDAF-12 act: 1

Results for CC1CC(C)CN(C(=O)C2CCN(c3cncnc3)CC2)C1 (stereo not drawn) ?
hgDAF-12 ag: 0; DAX1 inh-1: 0; hcDAF12 agonist: 1; ssDAF-12 act: -1

Results for N=C1/C(=C\c2ccc(OC(=O)c3ccccc3)cc2)C(=O)N=C2SC(N3CCOCC3)=NN12 ?
PolyA inhibitor: 15; hgDAF-12 ag: 5; DAX1 inh-1: 1; DAX1 inh-2: 2; hcDAF12 agonist: 2; ssDAF-12 act: 0

Results for CCOc1ccc(NC(=S)NCc2ccc3c(c2)OCO3)cc1 ?
PolyA inhibitor: -13; hgDAF-12 ag: 0; DAX1 inh-1: 0; DAX1 inh-2: 5.5*; hcDAF12 agonist: 0; ssDAF-12 act: 0

What do the screens show for `CC(=O)Nc1cccc(Oc2cnc3ccccc3n2)c1`?
PolyA inhibitor: -2; hgDAF-12 ag: 6; DAX1 inh-1: 2; DAX1 inh-2: 4.6*; hcDAF12 agonist: 4; ssDAF-12 act: 0

What do the screens show for `O=C(COc1ccc(Br)cc1)Nc1ccccc1N1CCCC1`?
PolyA inhibitor: -1; hgDAF-12 ag: 2; DAX1 inh-1: 0; DAX1 inh-2: 2; hcDAF12 agonist: 1; ssDAF-12 act: 1.4*

What do the screens show for `COC[C@H]1CCCN1c1ccc2c(c1)OCCCN(C1CC1)S2(=O)=O`?
hgDAF-12 ag: 0; DAX1 inh-1: 1; hcDAF12 agonist: -2; ssDAF-12 act: -1

How did CN1C(=O)c2ccc(C(=O)NC3CCCCC3)cc2C1=O do in these assays?
PolyA inhibitor: 10; hgDAF-12 ag: 2; DAX1 inh-1: -1; DAX1 inh-2: 2; hcDAF12 agonist: 0; ssDAF-12 act: 1.0*

Results for CCOC(=O)c1[nH]c2c(c1-c1ccccc1)C(=O)CC(c1ccccc1)C2 (stereo not drawn) ?
PolyA inhibitor: -13; hgDAF-12 ag: 6; DAX1 inh-1: 2; DAX1 inh-2: 6.6*; hcDAF12 agonist: 0; ssDAF-12 act: -1

How did CC(COc1ccc(Cl)cc1)CN1CCC(C(O)(c2ccccc2)c2ccccc2)CC1 (stereo not drawn) do in these assays?
hgDAF-12 ag: 2; DAX1 inh-1: -1; hcDAF12 agonist: 1; ssDAF-12 act: -2

What do the screens show for `Cc1cccc(C(=O)NC2CCN(S(=O)(=O)c3ccccc3F)CC2)c1`?
PolyA inhibitor: -5; hgDAF-12 ag: -2; DAX1 inh-1: 0; DAX1 inh-2: 4.3*; hcDAF12 agonist: -3; ssDAF-12 act: -2
